The structures appear in SMILES notation. Inconclusive results are not listed. Where a call stands in place of a potency, no number is given. Active and inactive are the calls of the source. Calls come from the whole dose curve.

Sequence of Retinoic acid receptor RXR-alpha (Homo sapiens) (P19793 whole entry, looked up): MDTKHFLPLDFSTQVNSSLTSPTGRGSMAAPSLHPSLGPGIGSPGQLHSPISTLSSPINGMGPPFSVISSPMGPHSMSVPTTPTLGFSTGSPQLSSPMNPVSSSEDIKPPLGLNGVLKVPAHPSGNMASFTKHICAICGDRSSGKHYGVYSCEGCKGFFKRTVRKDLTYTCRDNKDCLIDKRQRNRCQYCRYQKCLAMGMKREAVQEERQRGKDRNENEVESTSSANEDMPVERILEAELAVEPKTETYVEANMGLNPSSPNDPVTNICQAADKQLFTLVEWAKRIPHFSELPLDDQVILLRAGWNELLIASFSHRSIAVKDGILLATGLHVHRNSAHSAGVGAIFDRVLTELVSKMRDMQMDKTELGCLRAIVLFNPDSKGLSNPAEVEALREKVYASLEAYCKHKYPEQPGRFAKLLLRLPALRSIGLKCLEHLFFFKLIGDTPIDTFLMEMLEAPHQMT

Tested on in the first test: not listed separately
As to the kind of experiment: qHTS assay to identify small molecule agonists of the AP-1 signaling pathway (AID 1159526). The following applies: ME-180 (cervical carcinoma) AP-1-bla reporter, beta-lactamase FRET ratio, 5 h; series mostly up to 76.8 µM.
In the case of `O=[N+]([O-])c1cccc(S(=O)(=O)NCCNS(=O)(=O)c2cccc([N+](=O)[O-])c2)c1`, the outcome was inactive.
For `CCCCC(CC)COC(=O)COc1ccc(Cl)cc1C` (configuration not stated), the outcome was inactive.
For `CN1CCN(c2c(F)cc3c(=O)c(C(=O)O)cn4c3c2OCN4C)CC1`, the activation was 4.3% [at 15.8 µM] (inactive).
Regarding `O=C1NCCN1`, the result was inactive.
For `C=CC(C)(O)CCCC(C)CCCC(C)CCCC(C)C` (configuration not stated), the result was inactive.
On the same count and under the same terms, under `COc1cc2c(N3CCN(C(=O)Nc4ccc(OC(C)C)cc4)CC3)ncnc2cc1OCCCN1CCCCC1` stands “inactive”; under `OC(CCCN1CCCCC1)(c1ccccc1)c1ccccc1`, “inactive”; under `Nc1c(I)cc(I)c(C(=O)N(CCC(=O)O)c2ccccc2)c1I`, “inactive”.
Consider `Nc1nccs1`, for which the result was inactive.
`O=C(O)c1snc(Cl)c1Cl`: the result was inactive.
Regarding `CCC1(C)CC(=O)NC1=O` (configuration not stated), the result was inactive.
Regarding `C/C(=N/NC(=O)c1ccncc1)C(=O)O`, the outcome was inactive.
On the same count and under the same terms, the value for `CCn1nc(C)c2c1C(=O)NCC(c1ccc(O)cc1)=N2` was “inactive”; that for `Cc1ccccc1N1C(=O)c2cc(S(N)(=O)=O)c(Cl)cc2NC1C` (configuration not stated) was “inactive”; that for `O=S(=O)(c1ccccc1)c1ccc(Cl)cc1` was “inactive”.
Same read-out and setting: the value for `Nc1nc(Cl)nc2c1ncn2[C@@H]1O[C@H](CO)[C@@H](O)[C@@H]1F` was “inactive”.
The same measure, in the same setting: under `CC(C)C(=O)O` stands “inactive”.
`CCOC(=O)C(C)Oc1ccc(Oc2nc3ccc(Cl)cc3o2)cc1` (configuration not stated): the result was inactive.
On to `Oc1cc(O)c(Cl)cc1Cl`, for which the outcome was inactive.
With `C[C@@H]1C[C@H]2[C@@H]3CCC4=CC(=O)C=C[C@]4(C)[C@@]3(F)[C@@H](O)C[C@]2(C)[C@H]1C(=O)CO`, the result was inactive.
For `O=S1OCCO1`, the result was inactive.
The same measure, in the same setting: under `CC(=O)Nc1ccccc1C` stands “inactive”; under `Nc1ccc(S(=O)(=O)O)c(N)c1`, “inactive”.
On the same count and under the same terms, under `CCCCN(CCCC)CCCOC(=O)c1ccc(N)cc1` stands “inactive”; under `C=CC(C)=CCC=C(C)C`, “inactive”.
The same measure, in the same setting: under `CCC(C)=O` stands “inactive”; under `COC(=O)[C@@H]1CC2=CC(=O)CC[C@]2(C)[C@@]23O[C@@H]2C[C@@]2(C)[C@@H](CC[C@@]24CCC(=O)O4)[C@H]13`, “inactive”; under `NC(=O)Nc1ccc(Cl)cc1`, “inactive”.
Regarding `Cc1ccc(S(=O)(=O)NC2CCCCC2)cc1`, the result was inactive.
The same measure, in the same setting: under `CO[Si](C)(OC)OC` stands “inactive”.
As to `CCCCOC(=O)CCS`, the outcome was inactive.
Regarding `CCOc1cc(N)c(Cl)cc1C(=O)NCC1CN(Cc2ccc(F)cc2)CCO1` (configuration not stated), the result was inactive.
Consider `CN1CCCN=C1/C=C/c1cccs1`, for which the outcome was inactive.
The same measure, in the same setting: the value for `CCCCCCCCCOC(C)=O` was “inactive”; that for `Cn1c(=O)c2c(ncn2CC(=O)O)n(C)c1=O` was “inactive”; that for `N#C[C@@H]1C[C@@H]2C[C@@H]2N1C(=O)[C@@H](N)C12CC3CC(CC(O)(C3)C1)C2` was “inactive”.
Take `O=C(O)c1ccc(CO)o1`: the result was inactive.
The same measure, in the same setting: the value for `CN1Cc2cc(C(=O)N3CCC(C4CCNCC4)CC3)ccc2N[C@@H](CC(=O)O)C1=O` was “inactive”; that for `CC1(C)C2=CCCC(C)(C)[C@]23CC[C@H]1C3` was “inactive”.

Another test concerns the target Retinoic acid receptor RXR-alpha (Homo sapiens) (UniProt P19793). Description: qHTS assay to identify small molecule agonists of the RXR signaling pathway (AID 1159527). Note: nearly all actives have a fitted effect of over 35% in size. Note: potency is the fitted concentration of half-maximal effect. Conditions: HEK293T RXRa-UAS-bla, beta-lactamase ratio, 16 h; series mostly up to 76.8 µM. Put shortly:
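Beta-lactamase reporter assay, agonist format. Engineered HEK 293T line, charcoal-stripped FBS at 2%, overnight (16 hr) exposure, fluorescence at 460 and 530 nm after 405 nm excitation.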
Consider `O=[N+]([O-])c1cccc(S(=O)(=O)NCCNS(=O)(=O)c2cccc([N+](=O)[O-])c2)c1`, for which the Potency entry was “inactive”.
On to `CCCCC(CC)COC(=O)COc1ccc(Cl)cc1C` (configuration not stated), for which the Potency entry was “inactive”.
On to `CN1CCN(c2c(F)cc3c(=O)c(C(=O)O)cn4c3c2OCN4C)CC1`, for which the activation was 9.65% [at 15.8 µM] (inactive).
With `C=CC(C)(O)CCCC(C)CCCC(C)CCCC(C)C` (configuration not stated), the Potency was 6.13 µM (active).
The same measure, in the same setting: under `COc1cc2c(N3CCN(C(=O)Nc4ccc(OC(C)C)cc4)CC3)ncnc2cc1OCCCN1CCCCC1` stands “inactive”.
Same read-out and setting: the value for `OC(CCCN1CCCCC1)(c1ccccc1)c1ccccc1` was “inactive”.
The same measure, in the same setting: under `Nc1nccs1` stands “inactive”.
Take `O=C(O)c1snc(Cl)c1Cl`: the Potency entry is “inactive”.
Same read-out and setting: the value for `CCC1(C)CC(=O)NC1=O` (configuration not stated) was “inactive”; that for `C/C(=N/NC(=O)c1ccncc1)C(=O)O` was “inactive”.
As for `CCn1nc(C)c2c1C(=O)NCC(c1ccc(O)cc1)=N2`, the Potency result is “inactive”.
On the same count and under the same terms, under `Cc1ccccc1N1C(=O)c2cc(S(N)(=O)=O)c(Cl)cc2NC1C` (configuration not stated) stands “inactive”; under `O=S(=O)(c1ccccc1)c1ccc(Cl)cc1`, “inactive”; under `Nc1nc(Cl)nc2c1ncn2[C@@H]1O[C@H](CO)[C@@H](O)[C@@H]1F`, “inactive”.
On the same count and under the same terms, the value for `CC(C)C(=O)O` was “inactive”; that for `Oc1cc(O)c(Cl)cc1Cl` was “inactive”; that for `C[C@@H]1C[C@H]2[C@@H]3CCC4=CC(=O)C=C[C@]4(C)[C@@]3(F)[C@@H](O)C[C@]2(C)[C@H]1C(=O)CO` was “inactive”.
Same read-out and setting: under `O=S1OCCO1` stands “inactive”; under `CC(=O)Nc1ccccc1C`, “inactive”; under `Nc1ccc(S(=O)(=O)O)c(N)c1`, “inactive”.
As for `CCCCN(CCCC)CCCOC(=O)c1ccc(N)cc1`, the Potency result was “inactive”.
`C=CC(C)=CCC=C(C)C`: the Potency result is “inactive”.
On to `COC(=O)[C@@H]1CC2=CC(=O)CC[C@]2(C)[C@@]23O[C@@H]2C[C@@]2(C)[C@@H](CC[C@@]24CCC(=O)O4)[C@H]13`, for which the Potency result was “inactive”.
Same read-out and setting: the value for `NC(=O)Nc1ccc(Cl)cc1` was “inactive”; that for `CO[Si](C)(OC)OC` was “inactive”.
`CCCCOC(=O)CCS`: the Potency result is “inactive”.
Consider `CCOc1cc(N)c(Cl)cc1C(=O)NCC1CN(Cc2ccc(F)cc2)CCO1` (configuration not stated), for which the Potency entry was “inactive”.
On to `CN1CCCN=C1/C=C/c1cccs1`, for which the Potency entry is “inactive”.
On the same count and under the same terms, the value for `CCCCCCCCCOC(C)=O` was “inactive”; that for `Cn1c(=O)c2c(ncn2CC(=O)O)n(C)c1=O` was “inactive”; that for `N#C[C@@H]1C[C@@H]2C[C@@H]2N1C(=O)[C@@H](N)C12CC3CC(CC(O)(C3)C1)C2` was “inactive”.
As for `CN1Cc2cc(C(=O)N3CCC(C4CCNCC4)CC3)ccc2N[C@@H](CC(=O)O)C1=O`, the Potency entry was “inactive”.
Still for that read-out and setting: under `CC1(C)C2=CCCC(C)(C)[C@]23CC[C@H]1C3` stands “inactive”.
